Source: PubChem (National Center for Advancing Translational Sciences (NCATS))
RORg inh: qHTS for inhibitors of ROR gamma transcriptional activity | Nuclear receptor ROR-gamma (Mus musculus), P51450 | Drosophila S2 Gal4-RORgamma UAS-luciferase reporter, 20 h | Potency, µM (highest dose often 53.6 µM), hits mostly inhibitors | 310,000 tested, 5.4% active | AID 2551, 2010; further: nearly all actives have a fitted effect of over 60% in size
Target sequence (P51450 whole entry, looked up, the tested form may be a part): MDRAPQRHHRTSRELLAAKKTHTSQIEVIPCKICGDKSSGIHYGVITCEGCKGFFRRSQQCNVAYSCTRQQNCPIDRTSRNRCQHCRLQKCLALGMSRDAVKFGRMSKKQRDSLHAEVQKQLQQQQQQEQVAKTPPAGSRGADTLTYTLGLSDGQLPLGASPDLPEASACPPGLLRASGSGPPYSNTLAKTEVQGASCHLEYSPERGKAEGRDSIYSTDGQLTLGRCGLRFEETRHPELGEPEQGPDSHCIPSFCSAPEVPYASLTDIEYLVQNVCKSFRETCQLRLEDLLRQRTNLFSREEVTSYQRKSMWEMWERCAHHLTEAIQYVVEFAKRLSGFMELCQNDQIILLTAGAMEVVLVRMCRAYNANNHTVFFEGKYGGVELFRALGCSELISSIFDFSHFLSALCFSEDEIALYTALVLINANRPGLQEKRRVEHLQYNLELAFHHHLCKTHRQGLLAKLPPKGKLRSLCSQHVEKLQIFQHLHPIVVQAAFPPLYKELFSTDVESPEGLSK
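Read-out: Photinus luciferase luminescence; inhibitors lower reporter signal. Insect Schneider cells with Gal4-ROR gamma fusion under metallothionein promoter, UAS reporter; 700 uM final copper sulfate induction, 20 hr, ambient temperature.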
ELG1 repair inh: qHTS screen for small molecules that inhibit ELG1-dependent DNA repair in human embryonic kidney (HEK293T) cells expressing luciferase-tagged ELG1; HEK293T ELG1-luciferase reporter, luminescence, 16 h; DNA damage induced by 5-fluorouridine; 330,000 tested, 2.3% active; Potency, µM (top dose mostly 46.1 µM), hits mostly inhibitors; AID 504467, 2011; further: nearly all actives have a fitted effect of over 55% in size
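Overnight (16 hr) co-exposure of 2,000 cells/well to 5-fluorouridine and compound at 37 °C preceded detection. Luciferase was quantified via ONE-Glo luminescence; loss of signal denotes inhibition.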
p53 reactivation: qHTS assay for re-activators of p53 using a Luc reporter. H1299 p53-A138V BP100-luciferase reporter, luminescence, 24 h. Potency, µM (highest dose often 92.2 µM), most hits filed as activators. 320,000 tested, 0.063% active; further: nearly all actives have a fitted effect of over 45% in size
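p53-null H1299 cells stably carrying temperature-sensitive p53-A138V and a BP100-luciferase reporter were pinned with compounds (4-point, 1:5 series) and held 24 hrs at 37 deg C. Luminescence was read 10 min after detection reagent.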
VP16 counter: VP16 counterscreen qHTS for inhibitors of ROR gamma transcriptional activity | Drosophila S2 Gal4-VP16 UAS-luciferase, luminescence, 20 h | 310,000 tested, 3.5% active | Potency, µM (top dose mostly 53.6 µM), actives largely listed as inhibitors;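 further: Gal4-VP16 expression switched on by copper sulfate through the metallothionein promoter; nearly all actives have a fitted effect of over 50% in size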
BRCA1 expr up: qHTS Assay to Identify Small Molecule Activators of BRCA1 Expression; 380,000 tested, 1.1% active; MCF7-BRCA1-FFLuc reporter, luminescence, 48 h; response scale: scaled: vehicle 0%, 10 µM genistein 100%; Potency, µM (titrated, usually from 46.1 µM), usual class: activators; further: nearly all actives have a fitted effect of over 80% in size
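Compounds are tested at multiple concentrations on MCF7 BRCA1-luciferase reporter cells seeded at 2000 per well; after 48 h, a single luminescence end-point is taken and curves fitted to the normalized data.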
Giardia killer: Small Molecules that selectively kill Giardia lamblia: qHTS. Giardia lamblia trophozoite viability. activity change, % at 7.66 µM, hits read low. 340,000 tested, 0.15% active. AID 540267, 2011; in the data active means activity change below about -80%; inconclusive means between about -30% and that limit;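 further: parasites exposed to compound for two days anaerobically before the ATP read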
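Trophozoite viability was measured as ATP-dependent luminescence, read 15-30 min after reagent addition. Before that, parasites at 100 cells/well were exposed to compounds for 48 h, anaerobically, at 37 deg C.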
Hits are given with their value; – = inactive; ? = inconclusive; · = not tested or not shown. Rows were chosen to be rich in hits. Some 7.6% of all compounds tested hit in one or more screens of this group. Unless noted, the call rests on the fitted dose curve; in most records, active means well fitted curve in the direction sought with a large enough effect; inconclusive means small, poorly fitted or top-dose-only effect, or another doubt; inactive means no such curve, though single readings can be large; an effect the other way counts as inactive or inconclusive.

SMILES	RORg inh	ELG1 repair inh	p53 reactivation	VP16 counter	BRCA1 expr up	Giardia killer
Cc1ccc(NCC(=O)N/N=C/c2ccc(C(=O)O)cc2)cc1	–	–	–	–	–	–
CCN1C/C(=N\S(=O)(=O)/N=C2\CN(CC)C(=O)N2CC)N(CC)C1=O	10µM	–	–	–	–	–
Fc1ccc(CSc2ncnc3c2ncn3C2CCCCO2)cc1 (centres undefined)	·	·	·	·	7.1µM	–
C/C(=N\Nc1nnc2c3ccccc3n(C)c2n1)c1ccc(C)o1	–	16µM	–	–	–	–
NS(=O)(=O)c1ccc(NC(=O)c2nc(S(=O)(=O)Cc3ccccc3F)ncc2Cl)cc1	·	·	·	·	–	·
CCCCN(C)CCCNC(=O)CN1C(=O)CSc2ccc(S(=O)(=O)N3CCOCC3)cc21	–	–	–	–	–	–
O=C(c1cc(Cl)cc(Cl)c1)N1CCN(c2cc(C(F)(F)F)nc3ccccc23)CC1	–	20.6µM	–	–	–	–
COc1ccccc1NC(=O)Cc1csc(NC(=S)Nc2ccc(C)cc2)n1	0.89µM	?	–	2.8µM	–	–
Cc1ccc(O)c(NC(=S)NC(=O)/C=C/c2ccco2)c1	7.94µM	?	–	?	–	–
CC(C)Oc1ccc(C(=O)NC2CCS(=O)(=O)C2)cc1 (centres undefined)	–	?	–	–	–	–
Cc1cc2cc(CNC(=O)C3CC3)ccc2n1C	–	–	–	–	–	–
O=C(CCN1CCCO1)N1CCCC(Nc2cccc(F)c2)C1 (centres undefined)	·	·	·	·	–	·
CC(C)Oc1cccc(C(=O)NC(=S)Nc2ccc3c4c(cccc24)CC3)c1	11.2µM	–	–	?	–	–
CC(=O)NC12CC3CC(C1)CC(C(=O)Nc1nc4ccc(S(C)(=O)=O)cc4s1)(C3)C2	–	–	–	–	–	–
O=C(Cc1ccccc1)N/N=C/c1ccc2cccc(O)c2n1	7.9µM	–	–	?	–	–
CC(C)Cn1c(CNC(=O)c2ccccc2)nc2ccccc21	16µM	–	–	?	–	–
Cc1c(Cl)cccc1NC(=S)NC1CC1	10µM	–	–	?	–	–
CN(C(=O)COC(=O)COc1ccc2ccccc2c1)c1ccccc1	·	·	·	·	–	·
CSc1ccccc1NC(=O)Cn1ccsc1=N	–	–	–	–	–	–
CCOc1cc(/C=N/Nc2nc(-c3cccc(S(=O)(=O)N4CCCC4)c3)cs2)ccc1O	?	20.6µM	–	–	–	–
CCCCC(=O)Nc1ccc(NC(=S)NC(=O)CC)cc1OC	13µM	–	–	–	–	–
C(=C\c1ccccc1)/CN1CCN(C(c2nnnn2C2CCCC2)C2CC2)CC1 (centres undefined)	·	·	·	·	–	·
Cc1ccc(-n2nnnc2SCC(=O)Nc2cccnc2Cl)cc1	?	–	–	12.6µM	–	–
CCOC(=O)c1sc(NC(=O)Nc2ccccc2Cl)cc1C	?	?	?	?	?	–
CCCCn1c(N)c(N(CC(C)C)C(=O)CSc2nn(-c3ccc(F)cc3)c(=S)s2)c(=O)[nH]c1=O	·	·	·	·	–	–
SMILES	RORg inh	ELG1 repair inh	p53 reactivation	VP16 counter	BRCA1 expr up	Giardia killer
CCOc1ccc(/C=C2/Sc3ccc(C(=O)N4CCN(C(=O)c5ccco5)CC4)cc3N(C)C2=O)cc1OC	–	20.6µM	–	–	·	·
Cc1nc(Cl)cc(N/N=C/c2ccc(O)cc2O)n1	?	?	–	?	–	–
O=C(CCCCCNc1nc(=S)[nH]c2ccccc12)N1CCN(c2ccccn2)CC1	10µM	?	–	?	·	·
CN(C)CCNC(=O)c1cccc(-c2cnc3c(NC=O)cc(-c4cc(F)c(F)c(F)c4)cn23)c1	·	·	·	·	–	·
Cc1ccc(-c2csc(NC(=O)COc3ccc(N(C)S(=O)(=O)c4ccc(C)cc4)cc3)n2)cc1	–	?	–	–	–	–
COc1ccc(Cl)cc1NC(=O)CN(C)C(=O)CSc1ccc2c(c1)OCCO2	·	–	–	·	–	–
ClC(Cl)(c1nnnn1-c1ccccc1)c1nnnn1-c1ccccc1	10µM	–	–	5µM	–	–
O=C(c1ccc2c3c(cccc13)CC2)C1CCCN(Cc2ccc(OCCO)cc2)C1 (centres undefined)	–	–	–	–	–	?
Cn1c(=O)c2[nH]c(Cc3cccc(O)c3)nc2n(C)c1=O	·	·	·	·	–	–
C=CCNC(=O)c1cccc2c1C(=O)c1ccc(N3CCCC3)cc1S2(=O)=O	·	–	–	·	–	–
OCCCn1c(-c2ccccc2)csc1=Nc1ccccc1	?	–	–	–	–	–
O=C1/C(=C/c2cccnc2)CCc2c1[nH]c1ccccc21	–	–	–	–	?	–
COc1ccc(/C=C/C2=CC(C)(C)NC(=S)N2)cc1	1.3µM	?	–	2.5µM	–	–
NNC(=S)NCc1ccco1	7.1µM	–	–	?	–	–
CC1S/C(=N/N=C2CCCCC2)NC1=O (centres undefined)	10µM	–	–	?	–	–
O=C(CSCc1ccco1)N1CCc2ccccc21	–	?	?	–	2.51µM	–
CC(C)c1ccc(O)c(NC(=S)NC(=O)c2cccnc2)c1	0.71µM	–	–	1.4µM	–	–
CC(C)n1cnc2cc(NCc3ccco3)ccc21	–	?	–	–	10µM	–
N#Cc1ccccc1OCc1nnc(-c2ccccc2Br)o1	–	?	?	?	?	–
N#Cc1ccc(C(=O)N(Cc2ccccc2)c2ccccc2)cc1	–	–	–	–	–	–
COc1ccc(S(=O)(=O)N(C)C[C@H]2OCc3cnnn3CCCC(=O)N([C@@H](C)CO)C[C@H]2C)cc1	·	·	·	·	–	·
O=C(NCC(=O)N(c1cccc(F)c1)C(C(=O)NCC1CCCO1)c1ccccc1)c1ccco1 (centres undefined)	6.31µM	–	–	–	–	–
COc1c2ccoc2nc2c(OC)c(OC[C@H](O)C(C)(C)O)ccc12	–	·	·	–	·	·
CCCN1C2CCCC1CC(NC(=O)Nc1ccc(C(C)C)cc1)C2 (centres undefined)	–	–	–	–	–	–
